Screens (PubChem)
ELG1 genotox = genotoxicity induction in ELG1-luciferase HEK293T cells; HEK293T ELG1-luciferase reporter, luminescence, 16 h; hit rate 1.3% among 330,000; Potency, µM (titrated, usually from 46 µM), for the others: top-dose activity change, positive = activation, hits mostly activators; AID 504466; also: % of control where 0% means no effect; nearly all actives have a fitted effect of over 60% in size
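Cells (2,000/well) expressing the ELG1-luciferase fusion are dosed by pin tool and kept 16 hr at 37 °C, 5% CO2. Signal comes from ONE-Glo luciferase reagent after 30 min at room temperature.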
SMN2 splice enh = enhancers of SMN2 splice variant expression; HEK293 SMN2-luciferase splicing reporter, luminescence, 30-36 h; hit rate 2.8% among 210,000; Potency, µM (highest dose often 46.1 µM), for the others: top-dose activity change, positive = activation, usual class: activators; also: % of control where 0% means no effect; nearly all actives have a fitted effect of over 55% in size
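HEK293 cells carry an SMN2 minigene-luciferase reporter in which exon 7 inclusion puts luciferase in frame. Cells were seeded at 2000 cells/well, attached for 10-12 hours, then exposed to compounds for 30-36 hours at 37C before ONE-Glo luminescence.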
FLuc counter = inhibits or activates purified firefly luciferase, miR-21 counter-screen; hit rate 6.9% among 360,000; Potency, µM (top dose mostly 57.5 µM), for the others: at the highest dose activity change, negative = inhibition, usual class: inhibitors; purified FLuc, Km substrates, luminescence inhibition; P08659;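 also: plate controls were vehicle for no effect and reference inhibitor for full effect; nearly all actives have a fitted effect of over 55% in size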
Target sequence (P08659 whole entry, looked up): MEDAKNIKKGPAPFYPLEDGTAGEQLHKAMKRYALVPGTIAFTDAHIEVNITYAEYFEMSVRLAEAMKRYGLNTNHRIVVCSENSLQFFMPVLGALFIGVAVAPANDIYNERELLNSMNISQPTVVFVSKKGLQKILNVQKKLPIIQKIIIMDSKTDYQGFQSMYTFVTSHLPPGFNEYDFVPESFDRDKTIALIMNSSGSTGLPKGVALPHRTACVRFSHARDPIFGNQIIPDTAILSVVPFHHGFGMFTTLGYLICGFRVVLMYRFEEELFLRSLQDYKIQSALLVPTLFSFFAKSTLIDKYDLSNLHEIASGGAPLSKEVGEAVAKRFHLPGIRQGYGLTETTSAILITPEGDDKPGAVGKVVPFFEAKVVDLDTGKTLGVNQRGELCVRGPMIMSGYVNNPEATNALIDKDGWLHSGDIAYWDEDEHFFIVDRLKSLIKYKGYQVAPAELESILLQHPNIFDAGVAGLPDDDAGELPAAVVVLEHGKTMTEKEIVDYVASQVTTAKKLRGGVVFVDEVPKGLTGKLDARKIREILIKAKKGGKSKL
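Biochemical qHTS of compounds, final roughly 60 µM downward over six points, against 10 nM purified firefly luciferase using Km concentrations of substrates (10 uM D-luciferin, 10 uM ATP) in Tris acetate pH 7.5 buffer; luminescence output.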
Rab9 promoter act = Rab9 promoter activation; Potency, µM (series often up to 9.22 µM), for inactives: at the highest dose activation, negative = inhibition, hits mostly activators; hit rate 2.8% among 320,000; Huh7 Rab9 promoter-luciferase reporter, luminescence, 24 h; also: % of control where 0% means no effect; nearly all actives have a fitted effect of over 60% in size
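Cell-based reporter: Huh7 stable for Rab9 promoter-driven luciferase, plated in reduced-serum medium with 10% FBS at 1500 cells/well, compound-treated 24 h at 37 °C, luminescence read after 10 min reagent.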
NPC1 prom act = activators of NPC1 promoter. Huh7 NPC1 promoter luciferase reporter, 24 h. Potency, µM (series often up to 9.22 µM), for inactives: top-dose activation, actives largely listed as activators. hit rate 2.4% among 320,000. AID 485313; also: % of control where 0% means no effect; nearly all actives have a fitted effect of over 60% in size
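Compounds in DMSO were transferred onto Huh7 NPC1-luciferase reporter cells pre-incubated 2 h; after 24 h at 37 °C, Amplite reagent was dispensed and luminescence recorded 10 min later.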
Numbers without * were called inactive; [ ] = another dose, or the depositor's remark. An excerpt weighted towards active compounds, which were near 7.5% of everything screened. Calls follow the shape of the dose curve; as a rule, active = well fitted curve in the direction sought with a large enough effect; inconclusive = small, poorly fitted or top-dose-only effect, or another doubt; inactive = no such curve, though single readings can be large; an effect the other way counts as inactive or inconclusive. Potency is read from the fitted curve at half-maximal effect.

Screening CCc1ccc(-c2cc(C)no2)cc1S(=O)(=O)Nc1cc(C)ccn1 returned ELG1 genotox 7%, FLuc counter 0%, Rab9 promoter act -10% and NPC1 prom act -3%.
For CCOc1ncccc1C(=O)NCc1ccccc1F the results were ELG1 genotox 2%, SMN2 splice enh -7%, FLuc counter -1%, Rab9 promoter act -6% and NPC1 prom act -3%.
Screening c1ccc2c(c1)Nc1cc3ccccc3cc1S2 returned ELG1 genotox 10%, FLuc counter -27%, Rab9 promoter act 3.5µM* and NPC1 prom act 3.2µM*.
`COc1c(O)cc2oc(-c3ccc(O)cc3)cc(=O)c2c1O` gave ELG1 genotox 9.2µM*, FLuc counter 0.85µM*, Rab9 promoter act inconclusive and NPC1 prom act inconclusive.
`CCCCC(=O)Nc1cccc(-c2nnc(-c3ccccc3)o2)c1` gave ELG1 genotox -2%, SMN2 splice enh inconclusive, FLuc counter inconclusive, Rab9 promoter act 19% and NPC1 prom act 8%.
Screening CCN1C(=O)/C(=C\N2CCCc3ccccc32)SC1=S returned ELG1 genotox 13%, SMN2 splice enh 1%, FLuc counter inconclusive, Rab9 promoter act 24% and NPC1 prom act 11%.
Cc1ccc(N2CC(NC(=O)Cc3ccc(F)cc3)CC2=O)cc1 (configuration not stated) was read as FLuc counter -1%.
Screening Cc1ccc(C(=O)O/N=C(\N)c2ccccn2)cc1C returned ELG1 genotox 0.33µM*, FLuc counter 0.095µM*, Rab9 promoter act 0.5µM* and NPC1 prom act 0.32µM*.
For COc1cccc(CNC(=O)C(C)n2ncn3cccc3c2=O)c1OC (configuration not stated) the results were FLuc counter 6µM*.
Screening CCOC(=O)c1ccc2nc3c(cc2c1)CCS3 returned ELG1 genotox inconclusive, SMN2 splice enh 11%, FLuc counter 19µM*, Rab9 promoter act 19% and NPC1 prom act inconclusive.
Screening O=C(NCc1ccccc1)Nc1cccn(Cc2ccccc2F)c1=O returned ELG1 genotox 4%, SMN2 splice enh -26%, FLuc counter 12µM*, Rab9 promoter act 4% and NPC1 prom act 0%.
`CCN(CC)C(=O)CSc1ncnc2c1nnn2-c1ccc(F)cc1` gave ELG1 genotox 2%, SMN2 splice enh -10%, FLuc counter 13µM*, Rab9 promoter act -2% and NPC1 prom act -1%.
`CCOc1nc(Nc2cc(Cl)ccc2OC)nc(OCC)n1` gave ELG1 genotox 3%, SMN2 splice enh 5%, FLuc counter 3%, Rab9 promoter act 15% and NPC1 prom act 20%.
For O=C1c2ccccc2C(=O)C1c1ccc(Br)cc1 the results were ELG1 genotox inconclusive, FLuc counter 6µM*, Rab9 promoter act 10%[1.84 µM] and NPC1 prom act inconclusive.
For N/C(=N\OC(=O)COc1ccc2ccccc2c1Br)c1cccnc1 the results were ELG1 genotox 11%, SMN2 splice enh -2%, FLuc counter 19µM*, Rab9 promoter act -2% and NPC1 prom act 1%.
For Cc1cccc(Nc2nc(N)nc(-c3oc4ccccc4c3C)n2)c1 the results were ELG1 genotox inconclusive, FLuc counter inconclusive, Rab9 promoter act inconclusive and NPC1 prom act 18%.
Screening COc1cccc(/C=C2\CCc3ccccc3C2=O)c1 returned ELG1 genotox 2.6µM*, FLuc counter 0.15µM*, Rab9 promoter act inconclusive and NPC1 prom act inconclusive.
CCC(NS(=O)(=O)c1ccc(OC)cc1)C(=O)NCCc1ccccc1 (configuration not stated) was read as ELG1 genotox -4%, FLuc counter 1%, Rab9 promoter act -1% and NPC1 prom act -2%.
For O=C(CCNS(=O)(=O)c1cccc2nsnc12)Nc1ccc2c(c1)OCCO2 the results were ELG1 genotox 7%, SMN2 splice enh 5%, FLuc counter inconclusive, Rab9 promoter act -2% and NPC1 prom act 1%.
